Reference: PubChem BioAssay (NCI)
Compounds without any hit were thinned out: in the full panel of roughly 83,000, 20% have a hit.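 Assay: single dose, 48 h. Readout: percent growth (0 = no net growth; negative = cell death). Active: <10.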 Activity calls are given as the source filed them.

Assays:
Assay in all cases: NCI-60 one-dose screen, 48 h (100 = growth as untreated, 0 = no growth, -100 = all killed)
Details in all cases: 10 µM unless noted
SR leukemia = tested on: SR leukemia
RPMI-8226 leukemia = tested on: RPMI-8226 leukemia
OVCAR-8 ovarian = tested on: OVCAR-8 ovarian
OVCAR-4 ovarian = tested on: OVCAR-4 ovarian
SK-OV-3 ovarian = tested on: SK-OV-3 ovarian
IGROV1 ovarian = tested on: IGROV1 ovarian
OVCAR-3 ovarian = tested on: OVCAR-3 ovarian
HS 578T breast = tested on: HS 578T breast
NCI/ADR-RES ovarian = tested on: NCI/ADR-RES ovarian
T-47D breast = tested on: T-47D breast
BT-549 breast = tested on: BT-549 breast
MDA-MB-435 melanoma = tested on: MDA-MB-435 melanoma
SW-620 colon = tested on: SW-620 colon
MCF7 breast = tested on: MCF7 breast
HCT-116 colon = tested on: HCT-116 colon
HCC-2998 colon = tested on: HCC-2998 colon
KM12 colon = tested on: KM12 colon
OVCAR-5 ovarian = tested on: OVCAR-5 ovarian

Measured: growth

COC1(OC)C2(Cl)C(Cl)=C(Cl)C1(Cl)C1COCC12 (configuration not stated)
inactive: SR leukemia 89.9% | RPMI-8226 leukemia 106% | OVCAR-8 ovarian 93.9% | OVCAR-4 ovarian 97.7% | SK-OV-3 ovarian 96% | IGROV1 ovarian 113% | OVCAR-3 ovarian 110% | HS 578T breast 87.4% | NCI/ADR-RES ovarian 110% | T-47D breast 96.2% | BT-549 breast 105% | MDA-MB-435 melanoma 99% | SW-620 colon 85.8% | MCF7 breast 101% | HCT-116 colon 91.5% | HCC-2998 colon 105% | KM12 colon 111%

FC(F)(F)c1cc(NC2=NCCN=C(Nc3cc(C(F)(F)F)cc(C(F)(F)F)c3)SS2)cc(C(F)(F)F)c1
inactive: OVCAR-8 ovarian 48.6% | OVCAR-5 ovarian 102% | OVCAR-4 ovarian 65.8% | SK-OV-3 ovarian 79.5% | IGROV1 ovarian 49.7% | OVCAR-3 ovarian 25.8% | HS 578T breast 79.3% | NCI/ADR-RES ovarian 59.6% | T-47D breast 15.8% | BT-549 breast 71.2% | MDA-MB-435 melanoma 65.1% | SW-620 colon 52% | MCF7 breast 31.6% | HCT-116 colon 45.4% | HCC-2998 colon 76.9% | KM12 colon 44.2%
active: SR leukemia 1.94%

NS(=O)(=O)c1cc(=O)[nH]c(=O)[nH]1
inactive: SR leukemia 135% | OVCAR-8 ovarian 114% | OVCAR-5 ovarian 112% | OVCAR-4 ovarian 110% | SK-OV-3 ovarian 108% | IGROV1 ovarian 121% | OVCAR-3 ovarian 116% | HS 578T breast 102% | NCI/ADR-RES ovarian 109% | T-47D breast 113% | BT-549 breast 107% | MDA-MB-435 melanoma 105% | SW-620 colon 109% | MCF7 breast 101% | HCT-116 colon 105% | HCC-2998 colon 121% | KM12 colon 104%

O=C1NC(=O)/C(=C\c2ccncc2)N1
inactive: SR leukemia 92.2% | OVCAR-8 ovarian 103% | OVCAR-5 ovarian 98.3% | OVCAR-4 ovarian 98.6% | SK-OV-3 ovarian 99.2% | IGROV1 ovarian 109% | OVCAR-3 ovarian 94.3% | HS 578T breast 95% | NCI/ADR-RES ovarian 103% | T-47D breast 101% | BT-549 breast 99.5% | MDA-MB-435 melanoma 96% | SW-620 colon 99% | MCF7 breast 94.9% | HCT-116 colon 89.6% | HCC-2998 colon 133% | KM12 colon 86.9%

COC1OC(CO)C(OC)C(O)C1O (configuration not stated)
inactive: SR leukemia 93.8% | RPMI-8226 leukemia 101% | OVCAR-8 ovarian 105% | OVCAR-4 ovarian 98.5% | SK-OV-3 ovarian 105% | IGROV1 ovarian 102% | OVCAR-3 ovarian 112% | HS 578T breast 112% | NCI/ADR-RES ovarian 93.5% | T-47D breast 112% | MDA-MB-435 melanoma 109% | SW-620 colon 93.6% | MCF7 breast 98.9% | HCT-116 colon 106% | HCC-2998 colon 107% | KM12 colon 99.6%

Clc1cccc(Cl)c1C1CSc2ccccc2N=C1c1ccccc1 (configuration not stated)
inactive: OVCAR-5 ovarian 101% | OVCAR-4 ovarian 73% | SK-OV-3 ovarian 96.5% | IGROV1 ovarian 91.8% | OVCAR-3 ovarian 69.6% | HS 578T breast 88.1% | NCI/ADR-RES ovarian 73.3% | T-47D breast 65.4% | MDA-MB-435 melanoma 15.4% | HCT-116 colon 19.3% | HCC-2998 colon 95.4% | KM12 colon 44.1%
active: SR leukemia -14% | RPMI-8226 leukemia -14.8% | SW-620 colon 3.48% | MCF7 breast 9.8%

NNC(=O)c1ccccc1N
inactive: SR leukemia 156% | OVCAR-8 ovarian 107% | OVCAR-5 ovarian 89.8% | OVCAR-4 ovarian 106% | SK-OV-3 ovarian 114% | IGROV1 ovarian 127% | OVCAR-3 ovarian 124% | HS 578T breast 117% | NCI/ADR-RES ovarian 105% | T-47D breast 103% | BT-549 breast 121% | MDA-MB-435 melanoma 114% | SW-620 colon 103% | MCF7 breast 101% | HCT-116 colon 99.3% | HCC-2998 colon 112% | KM12 colon 105%

CC(=O)Nc1ccc(C(=O)c2ccc(S(=O)(=O)Nc3ccccc3)cc2)cc1
inactive: SR leukemia 105% | RPMI-8226 leukemia 68.1% | OVCAR-8 ovarian 84% | OVCAR-4 ovarian 95.5% | SK-OV-3 ovarian 104% | OVCAR-3 ovarian 105% | HS 578T breast 127% | NCI/ADR-RES ovarian 30.6% | T-47D breast 99.2% | MDA-MB-435 melanoma 101% | SW-620 colon 103% | MCF7 breast 85.3% | HCT-116 colon 75.4% | KM12 colon 108%
active: HCC-2998 colon -97.1%

COc1cc(C(=O)NC(=S)NCc2ccncc2)cc(OC)c1OC
inactive: SR leukemia 74.2% | RPMI-8226 leukemia 97.2% | OVCAR-8 ovarian 103% | OVCAR-5 ovarian 107% | IGROV1 ovarian 107% | HS 578T breast 106% | NCI/ADR-RES ovarian 98.2% | T-47D breast 83.2% | BT-549 breast 102% | MDA-MB-435 melanoma 104% | SW-620 colon 110% | MCF7 breast 98.3% | HCT-116 colon 97.3% | HCC-2998 colon 115% | KM12 colon 98%

C=C1C(=O)C2CCN1CC2
inactive: SR leukemia 26.1% | OVCAR-8 ovarian 110% | OVCAR-5 ovarian 99.6% | OVCAR-4 ovarian 101% | SK-OV-3 ovarian 105% | IGROV1 ovarian 122% | OVCAR-3 ovarian 85.2% | HS 578T breast 101% | NCI/ADR-RES ovarian 104% | T-47D breast 98% | BT-549 breast 96.9% | MDA-MB-435 melanoma 93.7% | SW-620 colon 67.2% | MCF7 breast 94.3% | HCT-116 colon 56.4% | HCC-2998 colon 106% | KM12 colon 102%

O=C(OCc1ccccc1)n1nnc2ccccc21
inactive: SR leukemia 107% | RPMI-8226 leukemia 109% | OVCAR-8 ovarian 105% | OVCAR-4 ovarian 92.3% | SK-OV-3 ovarian 112% | IGROV1 ovarian 110% | OVCAR-3 ovarian 106% | HS 578T breast 107% | NCI/ADR-RES ovarian 111% | T-47D breast 106% | BT-549 breast 100% | MDA-MB-435 melanoma 101% | SW-620 colon 107% | HCT-116 colon 98.1% | HCC-2998 colon 103% | KM12 colon 107%

c1ccc(Oc2c3ccccc3nc3ccccc23)cc1
inactive: OVCAR-8 ovarian 23.7% | OVCAR-5 ovarian 35.3% | OVCAR-4 ovarian 15% | SK-OV-3 ovarian 39% | HS 578T breast 12.2% | NCI/ADR-RES ovarian 47.6% | T-47D breast 56.2% | BT-549 breast 25.2% | SW-620 colon 19.2% | MCF7 breast 14.2% | HCC-2998 colon 20.9%
active: SR leukemia -0.679% | IGROV1 ovarian -9.18% | OVCAR-3 ovarian -3.62% | MDA-MB-435 melanoma -5.48% | HCT-116 colon -25.7% | KM12 colon 0.624%

O=C(O)c1ccc(OCc2ccccc2)cc1
inactive: SR leukemia 99.8% | OVCAR-8 ovarian 97.9% | OVCAR-5 ovarian 93.5% | OVCAR-4 ovarian 102% | SK-OV-3 ovarian 98.8% | IGROV1 ovarian 91.1% | OVCAR-3 ovarian 118% | HS 578T breast 96% | NCI/ADR-RES ovarian 104% | T-47D breast 83.7% | BT-549 breast 104% | MDA-MB-435 melanoma 108% | SW-620 colon 107% | MCF7 breast 96.5% | HCT-116 colon 93% | HCC-2998 colon 101% | KM12 colon 111%

CCCOCc1cn[nH]n1
inactive: SR leukemia 99.2% | RPMI-8226 leukemia 111% | OVCAR-8 ovarian 102% | OVCAR-4 ovarian 110% | SK-OV-3 ovarian 109% | IGROV1 ovarian 113% | OVCAR-3 ovarian 108% | HS 578T breast 114% | NCI/ADR-RES ovarian 106% | T-47D breast 105% | BT-549 breast 109% | MDA-MB-435 melanoma 105% | SW-620 colon 109% | MCF7 breast 103% | HCT-116 colon 107% | HCC-2998 colon 104% | KM12 colon 106%

CC(C)N1CC(=O)N2CSCC2C1=O (configuration not stated)
inactive: SR leukemia 114% | RPMI-8226 leukemia 109% | OVCAR-8 ovarian 106% | OVCAR-4 ovarian 123% | SK-OV-3 ovarian 116% | IGROV1 ovarian 111% | OVCAR-3 ovarian 104% | HS 578T breast 98.7% | NCI/ADR-RES ovarian 109% | T-47D breast 108% | BT-549 breast 110% | MDA-MB-435 melanoma 105% | SW-620 colon 102% | MCF7 breast 98.7% | HCT-116 colon 112% | HCC-2998 colon 102% | KM12 colon 98%

CCOC(=O)c1ccc(NC(C)=O)o1
inactive: SR leukemia 79.3% | RPMI-8226 leukemia 103% | OVCAR-8 ovarian 91.3% | OVCAR-4 ovarian 107% | SK-OV-3 ovarian 92.1% | IGROV1 ovarian 108% | OVCAR-3 ovarian 113% | HS 578T breast 89.6% | NCI/ADR-RES ovarian 97.5% | T-47D breast 93.5% | MDA-MB-435 melanoma 103% | SW-620 colon 78.7% | MCF7 breast 96.9% | HCT-116 colon 101% | HCC-2998 colon 115% | KM12 colon 102%

OC(CCN1CCCCC1)(c1ccccc1)c1ccccc1
inactive: SR leukemia 104% | RPMI-8226 leukemia 100% | OVCAR-8 ovarian 99% | OVCAR-4 ovarian 99.8% | SK-OV-3 ovarian 112% | IGROV1 ovarian 106% | OVCAR-3 ovarian 112% | HS 578T breast 107% | T-47D breast 103% | BT-549 breast 107% | MDA-MB-435 melanoma 98.9% | SW-620 colon 107% | MCF7 breast 97.9% | HCT-116 colon 102% | HCC-2998 colon 99.1% | KM12 colon 113%

OCCOc1ccc(-c2cc(-c3ccccn3)nc(-c3ccccn3)c2)cc1
inactive: SK-OV-3 ovarian 18.5% | T-47D breast 17.4% | BT-549 breast 15.9% | MDA-MB-435 melanoma 22.5%
active: SR leukemia 5.14% | RPMI-8226 leukemia 2.3% | OVCAR-5 ovarian -36.4% | OVCAR-4 ovarian 5.18% | IGROV1 ovarian -17.6% | OVCAR-3 ovarian -32.7% | NCI/ADR-RES ovarian -57% | SW-620 colon 2.05% | MCF7 breast 1.69% | HCT-116 colon 6.4% | KM12 colon 8.52%

O=S(Cc1ccccc1)/C(=C/NC(=S)Nc1ccccc1)c1ccccc1 (configuration not stated)
inactive: SR leukemia 88.4% | OVCAR-8 ovarian 107% | OVCAR-5 ovarian 99% | OVCAR-4 ovarian 98.3% | SK-OV-3 ovarian 91.4% | IGROV1 ovarian 97.6% | OVCAR-3 ovarian 105% | HS 578T breast 114% | NCI/ADR-RES ovarian 98.4% | T-47D breast 90.2% | BT-549 breast 97.6% | MDA-MB-435 melanoma 104% | SW-620 colon 104% | MCF7 breast 102% | HCT-116 colon 91.1% | HCC-2998 colon 102% | KM12 colon 99%
